Experimental data reported in PubChem BioAssay (EPA / NIEHS).
Calls of active or inactive are those of the source. How the source made its calls: active means hit-call score of the fitted dose curve at least 0.9, where 1 is the maximum; inactive means score below 0.9.

Assays:
[1] = read-out: Human Leukocyte Antigen - DR isotype (HLADR), HLA-DRA (gene 3122); experiment: BSK_CASM3C_HLADR: BioMAP Diversity Plus: CASM3C Assay for Human Leukocyte Antigen - DR isotype (HLADR) Biomarker Activity (AID 2283043); conditions: primary human coronary artery smooth muscle cells; actives raise or lower the signal;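 further: cell-surface HLA-DR protein level quantified by ELISA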
[2] = read-out: Macrophage colony-stimulating factor (MCSF), CSF1 (gene 1435); experiment: BSK_CASM3C_MCSF: BioMAP Diversity Plus: CASM3C Assay for Macrophage colony-stimulating factor (MCSF) Biomarker Activity (AID 2283044); conditions: primary human coronary artery smooth muscle cells; actives raise or lower the signal;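 further: M-CSF protein amount quantified by ELISA after 24 h exposure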
[3] = read-out: Low-density lipoprotein receptor (LDLR), LDLR (gene 3949); experiment: BSK_CASM3C_LDLR: BioMAP Diversity Plus: CASM3C Assay for Low-density lipoprotein receptor (LDLR) Biomarker Activity (AID 2283045); conditions: primary human coronary artery smooth muscle cells; actives raise or lower the signal;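 further: LDLR protein level on the cell surface quantified by ELISA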
[4] = read-out: Monocyte Chemoattractant Protein-1 (MCP1), CCL2 (gene 6347); experiment: BSK_CASM3C_MCP1: BioMAP Diversity Plus: CASM3C Assay for Monocyte Chemoattractant Protein-1 (MCP1) Biomarker Activity (AID 2283046); conditions: primary human coronary artery smooth muscle cells; actives raise or lower the signal;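 further: MCP-1 level quantified by ELISA 24 h after dosing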
[5] = read-out: Monokine induced gamma interferon (MIG), CXCL9 (gene 4283); experiment: BSK_CASM3C_MIG: BioMAP Diversity Plus: CASM3C Assay for Monokine induced gamma interferon (MIG) Biomarker Activity (AID 2283048); conditions: primary human coronary artery smooth muscle cells; actives raise or lower the signal;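 further: MIG protein level measured by ELISA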
[6] = read-out: serum amyloid A (SAA), SAA1 (gene 6288); experiment: BSK_CASM3C_SAA: BioMAP Diversity Plus: CASM3C Assay for serum amyloid A (SAA) Biomarker Activity (AID 2283049); conditions: primary human coronary artery smooth muscle cells; actives raise or lower the signal;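 further: SAA protein level quantified by ELISA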
[7] = BSK_CASM3C_SRB: Viability Assessment in the BioMAP Diversity Plus: CASM3C Assay (AID 2283050); conditions: primary human coronary artery smooth muscle cells;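 further: total protein by SRB staining as cytotoxicity measure in parallel cultures; cells exposed to compound for 24 h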
[8] = read-out: Thrombomodulin, THBD (gene 7056); experiment: BSK_CASM3C_Thrombomodulin: BioMAP Diversity Plus: CASM3C Assay for Thrombomodulin Biomarker Activity (AID 2283051); conditions: primary human coronary artery smooth muscle cells; actives raise or lower the signal;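 further: thrombomodulin protein level measured by ELISA 24 h after dosing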
[9] = read-out: Tissue Factor, F3 (gene 2152); experiment: BSK_CASM3C_TissueFactor: BioMAP Diversity Plus: CASM3C Assay for Tissue Factor Biomarker Activity (AID 2283052); conditions: primary human coronary artery smooth muscle cells; actives raise or lower the signal;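 further: cell surface tissue factor protein level read by ELISA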
[10] = BSK_CASM3C_Proliferation: Cell Proliferation Assessment in the BioMAP Diversity Plus: CASM3C Assay (AID 2283047); conditions: primary human coronary artery smooth muscle cells;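 further: sulforhodamine B total protein stain as relative cell number at 560 nm; sub-confluent cells exposed 48 h before staining; fitted both ways against DMSO so gain or loss of cell number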

Measured: AC50

C#C[C@]1(O)CC[C@H]2[C@@H]3CCC4=CC(=O)CC[C@@H]4[C@H]3CC[C@@]21C
inactive: [1] | [2] | [3] | [4] | [5] | [6] | [7] | [8] | [9]

Oc1cc2ccccc2c2ccccc12
inactive: [8]
active: [1] 7.47 µM | [2] 8.24 µM | [3] 10.1 µM | [4] 11.4 µM | [10] 10.5 µM | [5] 11.9 µM | [6] 11.3 µM | [7] 11.2 µM | [9] 10.5 µM

CCC(=C(c1ccc(O)cc1)c1ccc(OCCN(C)C)cc1)c1ccccc1
active: [1] 17.4 µM | [2] 18.4 µM | [3] 22.7 µM | [4] 24 µM | [10] 9.11 µM | [5] 24.8 µM | [6] 22.8 µM | [7] 22.2 µM | [9] 15.8 µM
inactive: [8]

CCCCCCCCCCCCCCCS(=O)(=O)Oc1ccccc1
inactive: [1] | [2] | [3] | [4] | [10] | [5] | [6] | [7] | [8] | [9]

O=[N+]([O-])c1ccc(O)cc1
inactive: [1] | [2] | [3] | [4] | [10] | [5] | [6] | [7] | [8] | [9]

Cc1cc(C)c(O)c(C)c1
inactive: [1] | [2] | [3] | [4] | [10] | [5] | [6] | [7] | [8] | [9]

COCC(C)O (centres undefined)
inactive: [1] | [2] | [3] | [4] | [10] | [5] | [6] | [7] | [8] | [9]

CCc1ccc(CCOc2ccc(CC3SC(=O)NC3=O)cc2)nc1 (centres undefined)
inactive: [1] | [2] | [3] | [4] | [10] | [5] | [6] | [7] | [8] | [9]

CCCCCCCC(=O)O
inactive: [1] | [2] | [3] | [4] | [10] | [5] | [6] | [7] | [8] | [9]

Cc1cc(CCN2CCN(c3nsc4ccccc34)CC2)cc2c1NC(=O)CC2(C)C
active: [1] 28.5 µM | [2] 36.1 µM | [3] 33.4 µM | [4] 37.1 µM | [10] 29.8 µM | [5] 37.1 µM | [6] 31.5 µM | [7] 36.5 µM | [8] 33.9 µM | [9] 29.6 µM

CC[C@H](c1ccc(O)cc1)[C@@H](CC)c1ccc(O)cc1
inactive: [1] | [2] | [3] | [4] | [5] | [6] | [7] | [8] | [9]
active: [10] 20 µM

COCC(C)OCC(C)O (centres undefined)
inactive: [1] | [2] | [3] | [4] | [10] | [5] | [6] | [7] | [8] | [9]

CC(C)(C)c1cc(C(C)(C)C)c(O)c(C(C)(C)C)c1
active: [3] 11.8 µM | [8] 6.88 µM
inactive: [1] | [2] | [4] | [10] | [5] | [6] | [7] | [9]

OC1CCCCC1
active: [6] 23.1 µM
inactive: [1] | [2] | [3] | [4] | [10] | [5] | [7] | [8] | [9]

O=C(OCCOCCOC(=O)c1ccccc1)c1ccccc1
inactive: [1] | [2] | [3] | [4] | [10] | [5] | [6] | [7] | [8] | [9]

CCN(CC)CCNc1ccc(CNC=O)c2sc3ccc(OC)cc3c(=O)c12
active: [1] 12.3 µM | [2] 25.9 µM | [4] 26.9 µM | [10] 20 µM | [6] 20.3 µM | [7] 26.3 µM | [8] 31.2 µM | [9] 5.33 µM
inactive: [3] | [5]

N#C[C@@H]1CC(F)(F)CN1C(=O)CNC1CC2CCC(C1)N2c1ncccn1 (some centres undefined)
inactive: [1] | [2] | [3] | [4] | [10] | [5] | [6] | [7] | [8] | [9]
